Only some compounds are listed: those with a hit (about 1.2% of all), similar ones and a draw of the others.
KCNH2 WT inh: inhibitors of human wildtype KCNH2 potassium channel | Q12809 | U2OS, BacMam KCNH2, thallium flux FluxOr; active compounds read low | activity change, % at 1.84 µM | 340,000 compounds, 0.37% hits | AID 720551;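 active = maximum activity change below -70%; inconclusive = maximum activity change between -70% and -50%; inactive = maximum activity change above -50%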
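U2OS cells transduced with wild-type KCNH2 virus are loaded with FluxOr dye for 45 min, and thallium flux is measured in kinetic reads before and after stimulation buffer. Rate constants are normalized to DMSO controls.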
KCNH2 3.1 inh: blocks the human KCNH2 3.1 channel isoform; U2OS KCNH2 3.1, thallium flux FluxOr; active compounds read low; activity change, % (tested at about 1.8 µM); 340,000 compounds, 0.95% hits; AID 720553;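 active = maximum activity change below -70%; inconclusive = maximum activity change from -70% to -50%; inactive = maximum activity change above -50%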;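 also: thallium influx rate constant from kinetic fluorescence after stimulation buffer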
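We transduce U2OS cells with the mutant 3.1 virus, culture them overnight, load FluxOr with Red40 quencher for 45 min, then add stimulation buffer and read kinetically for 2 min to derive a normalized rate constant.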
RGS4 inh: blocks human RGS4-accelerated GTP hydrolysis; P49798; Transcreener GDP fluorescence polarization, RGS4-accelerated GTP hydrolysis; 390,000 compounds, 0.039% hits; Potency, µM (series often up to 114 µM), most hits filed as inhibitors; AID 504845; also: nearly all actives have a fitted effect of over 75% in size
Target sequence (P49798 whole entry, looked up): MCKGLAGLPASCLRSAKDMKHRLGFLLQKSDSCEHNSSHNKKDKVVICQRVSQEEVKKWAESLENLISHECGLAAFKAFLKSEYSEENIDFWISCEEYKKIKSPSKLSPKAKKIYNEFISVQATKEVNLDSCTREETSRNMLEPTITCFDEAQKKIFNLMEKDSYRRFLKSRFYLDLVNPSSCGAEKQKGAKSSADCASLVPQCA
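MLSMR compounds (23 nl, pin-transferred) preincubated 10 min at room temperature with a 500nM (2x) first reagent, then RGS4 at 900nM (2x) plus Transcreener GDP mix added; fluorescence polarization (620/688 nm) read before and after 90 min at 30 °C.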
Pin1 inhibitor: human Pin1 inhibition; Potency, µM (series often up to 115 µM), most hits filed as inhibitors; Pin1 FP peptide displacement, HiFluor488, 10 min; 390,000 compounds, 0.009% hits; Q13526; AID 504891; active = well fitted inhibition curve with a large enough effect in the polarisation, with a control signal flat, not every such curve was filed as active; inconclusive = small, poorly fitted or top-dose-only effect, or effect the other way, or a change in a side signal; inactive = no such curve, though single readings can be large or run the other way; the % refers to the polarisation
Tb PGK inh: T. brucei PGK inhibition; P07378; PGK/GAPDH coupled, Kinase-Glo luminescence, 60 min; Potency, µM (series often up to 57.5 µM), actives largely listed as inhibitors; 380,000 compounds, 0.043% hits; AID 602233; also: nearly all actives have a fitted effect of over 60% in size
Target sequence (P07378 whole entry, looked up): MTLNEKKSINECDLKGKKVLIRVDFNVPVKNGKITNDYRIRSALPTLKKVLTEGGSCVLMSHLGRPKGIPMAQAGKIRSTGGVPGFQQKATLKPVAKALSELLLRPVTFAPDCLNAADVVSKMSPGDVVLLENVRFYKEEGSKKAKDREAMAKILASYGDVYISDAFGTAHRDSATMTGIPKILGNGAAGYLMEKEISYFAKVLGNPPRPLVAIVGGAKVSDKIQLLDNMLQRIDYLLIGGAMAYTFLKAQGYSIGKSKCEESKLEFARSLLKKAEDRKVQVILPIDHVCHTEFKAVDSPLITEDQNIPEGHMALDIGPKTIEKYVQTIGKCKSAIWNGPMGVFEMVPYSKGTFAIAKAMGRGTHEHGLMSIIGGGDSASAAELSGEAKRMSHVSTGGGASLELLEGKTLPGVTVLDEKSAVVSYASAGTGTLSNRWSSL
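Recombinant glycosomal PGK reaction used 1,3-bisphosphoglycerate generated in-well by GAPDH (100nM final) in 100mM TEA pH 7.6, 5mM MgCl2, 0.01% Tween-20. After 60 minutes at room temperature, ATP was read by Kinase-Glo Plus luminescence end-point.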
KAT2A inh: blocks human GCN5L2 histone acetyltransferase; GCN5L2 HAT assay, ThioGlo1 CoA-SH fluorescence; Potency, µM (top dose mostly 58.9 µM), usual class: inhibitors; 390,000 compounds, 0.21% hits; AID 504327
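GCN5L2 (20 nM) in 50mM HEPES pH 7.5, 0.1mM EDTA, 0.01% Tween-20 preincubated 15 min with compounds at room temperature. Reaction started with H3(1-25) 75uM, acetyl-CoA 70uM, ThioGlo1 50uM; CoA-thiol fluorescence (Ex340/Em540) read at 0 and 20 min.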
Hits are given with their value; i = inactive; ? = inconclusive; nt = no result shown; [ ] = remark or other dose. Unless noted, calls follow the shape of the dose curve; as a rule, active = well fitted curve in the direction sought with a large enough effect; inconclusive = small, poorly fitted or top-dose-only effect, or another doubt; inactive = no such curve, though single readings can be large; an effect the other way counts as inactive or inconclusive.

SMILES	KCNH2 WT inh	KCNH2 3.1 inh	RGS4 inh	Pin1 inhibitor	Tb PGK inh	KAT2A inh
O=C(O)c1ccccc1NN=Cc1ccccc1	i	-76.8	i	i	i	nt
O=C(Nc1ccn(CCCN2CCN(c3ccccc3)CC2)c(=O)n1)OCc1ccccc1	i	-72.1	nt	nt	i	nt
O=C(O)C1Nc2c(C(F)(F)F)ccc(Cl)c2C2C=CCC12 (configuration not stated)	i	i	?	nt	i	i
CNc1nc(-c2ccccc2)[n+](-c2ccc(C)cc2)s1	i	i	?	i	i	7.9µM
O=C(O)c1ccc2c(c1)C(=O)N([C@]1(C(=O)O)CC1c1ccccc1)C2=O (some centres not stated)	nt	nt	nt	i	nt	i
CCN(CC)CCC(c1ccc(N(C)C)cc1)c1c(OC)cc(OC)c2c(-c3ccccc3)cc(=O)oc12 (configuration not stated)	i	-112.3	i	i	i	i
Cc1ccc(N(C)S(=O)(=O)c2ccc3c(c2)CCC(=O)N3)cc1C	nt	nt	nt	i	nt	nt
COc1ccccc1CCN1C(=S)NC(C)(C)CC1(C)O (configuration not stated)	i	i	i	i	i	i
CCc1nnc(NC(=O)CSc2nnc(C)n2CC2CCCO2)s1 (configuration not stated)	-161.0	i	i	i	i	i
Cc1c(C(=O)Nc2cccc(Cl)c2)c2ccccn2c1CCc1ccncc1	i	-74	i	i	i	i
CCn1c(=O)cc(SCC(=O)NCc2ccccn2)c2ccccc21	i	-184	i	i	i	i
COc1ccc(C2=CC3=C(Br)C(=O)C(C)(O)C(=O)C3=CO2)cc1 (configuration not stated)	i	i	?	?	20µM	i
CCOc1ccc2cc(S(=O)(=O)n3ccnc3C)ccc2c1	i	i	i	i	i	i
COc1ccc(OC)c(NC(=O)c2cccc(N3C(=O)C4C5CCC(C5)C4C3=O)c2)c1 (configuration not stated)	i	i	i	i	i	i
O=C(CN1CCN(C(=O)C2CCN(C(=O)/C=C/c3ccccc3)CC2)CC1)Nc1ccc(F)cc1	i	-99	i	i	i	nt
COc1ccc(NC(=O)c2ccc(CN3CCN(c4ccccc4)CC3)cc2)cc1OC	i	i	i	i	i	i
Cc1noc(C)c1S(=O)(=O)N1CCN(c2ccc([N+](=O)[O-])cc2)CC1	i	-80.1	i	i	i	i
Cc1ccc(NC(=O)Cn2sc3nc(C)cc(C)c3c2=O)c(Cl)c1	i	i	i[11.4 µM]	i	i	28.2µM
CCN(C[C@H]1N[C@@](CC)(C(=O)OC)[C@H]2C(=O)N(Cc3ccccc3)C(=O)[C@@H]12)C(=O)Nc1ccc(C(F)(F)F)cc1	i	-75	i	i	i	i
O=C(c1ccc2c(c1)OCO2)C1CCCN(Cc2cccc(C(F)(F)F)c2)C1 (configuration not stated)	i	i	i	i	i	i
Cc1ccc2oc(=O)cc(CN3CCCCC3)c2c1	i	i	i	i	i	i
CCc1nccn1S(=O)(=O)c1ccc2ccc(C)cc2c1	i	-71	i	i	i	i
Cc1cc(N/C=C\c2nnnn2-c2ccc(F)cc2)no1	-120.8	i	i	i	i	i
Cc1cccc(OCCn2nnc3sc4c(c3c2=O)CCCC4)c1	nt	nt	i	i	nt	i
Cc1ccccc1N1CCN(Cc2c[nH]c3ccccc23)CC1	i	-85	i	i	i	i[0.501 µM]
SMILES	KCNH2 WT inh	KCNH2 3.1 inh	RGS4 inh	Pin1 inhibitor	Tb PGK inh	KAT2A inh
Cn1ccnc1SCc1cccc([N+](=O)[O-])c1	i	i	i	i	i	i
OCCC1CN(Cc2cccn2-c2ncccn2)CCN1Cc1ccccc1 (configuration not stated)	i	i	i	i	i	i
CCn1c(SCc2nc3sc(C(=O)O)c(C)c3c(=O)[nH]2)nc2ccccc21	i	i	i	?	20µM	i
Cc1c(CNC2CCC(C)CC2)c(C(=O)O)c(C)n1Cc1ccc(Cl)cc1 (configuration not stated)	nt	nt	i	i	i	i
O=C(Cc1ccc(Cl)cc1)Nc1ccc(CN2CCCCC2)cc1	i	-70	i	i	i	i
O=c1ccn(C2OC(COP(=O)(O)OP(=O)(O)OP(=O)(O)O)C(O)C2O)c(=O)[nH]1 (configuration not stated)	nt	nt	nt	nt	nt	i
CCOC(=O)c1ccc2c(c1)C1C=CCC1C(C(=O)O)N2 (configuration not stated)	nt	nt	nt	nt	nt	20µM
COc1cccc(-c2ccc3c(N)c(C(=O)c4ccc(Cl)cc4)sc3n2)c1	nt	nt	i	i	i	i
O=C(Cn1c(=O)n(Cc2ccc3c(c2)OCO3)c(=O)c2oc3ccccc3c21)Nc1ccccc1F	nt	nt	i	i	i	i
COc1ccc(SCC(Cc2ccccc2)N2CCN(CC(C)C)CCC2=O)cc1 (configuration not stated)	nt	nt	?	i	nt	nt
O=C(NCCCN1CCCC1)c1cc(Sc2ccc(F)cc2)nc2ccccc12	i	-78	?	i	i	i
O=[N+]([O-])c1ccc(/C=N/N2CCN(Cc3ccccc3)CC2)cc1	i	-80	i	i	i	i
O=[N+]([O-])c1cc(C(F)(F)F)ccc1NC1CCN(Cc2ccccc2)CC1	i	-86.4	i	i	i	i
COc1cc(OC)c(N(C)C(=O)Nc2cn(CC(C)C)c(=O)c3ccccc23)cc1Cl	nt	nt	i	i	i	i
O=[N+]([O-])c1ccc(/C=N\N2CCN(Cc3ccccc3Cl)CC2)cc1	i	i	nt	nt	i	nt
CCc1ccc(CNC(=O)CSc2cc(=O)n(CC)c3ccccc23)cc1	nt	nt	i	i	i	i
COCCCNC(=S)Nc1ccc2c(c1)OCCO2	-88	i	i	i	i	i
Cc1ccc(-n2c(SCC(=O)Nc3ccc4cn[nH]c4c3)nnc2-c2ccco2)cc1	i	-112	i	i	i	i
COc1ccc(CN2C(=S)NC(C)(C)CC2(C)O)cc1 (configuration not stated)	-141.7	i	i	i	i	i
COc1cc(OC)cc(C(=O)NCCc2csc(-c3cccc(C)c3)n2)c1	nt	nt	i	i	i	i
COc1ccc(NC(=O)c2ccccc2Cl)c(NC(=O)c2ccco2)c1	i	i	i	i	i	i
O=C(Nc1ccc(CN2CCCCC2)cc1)c1sc2ccccc2c1Cl	i	-100	i	i	i	i
O=C1CC2(CCN(C(=O)COc3ccc(Cl)cc3)CC2)Oc2ccccc21	i	-86	i	i	i	i

Bioassay records deposited in PubChem by National Center for Advancing Translational Sciences (NCATS).
